# An excerpt weighted towards active compounds, which were near 1.8% of everything screened.
# GLP-1R inv ag: inverse agonists of human GLP-1 receptor | P43220 | HEK293 GLP-1R CRE-luciferase, luminescence, 24 h; GLP-1R form is constitutively active | Potency, µM (titrated, usually from 38.3 µM), inactives show top-dose activity change, negative = inhibition, actives largely listed as inhibitors | actives 1.6% (n = 410,000); note: potency is the fitted concentration of half-maximal effect; % is set by controls: 0 for no effect and ±100 for the full control effect; nearly all actives have a fitted effect of over 55% in size
#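 Readout was luciferase luminescence, measured 12 min after detection reagent at room temperature. Beforehand, GLP-1R reporter HEK293 cells had sat 12 h, then received compounds for 24 hr at 37 deg C.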
# GLP1R ag: agonists of human GLP-1 receptor. P43220. HEK293 GLP-1R CRE-luciferase, luminescence, 4-6 h; cells express a hypersensitive GLP-1R form. Potency, µM (titrated, usually from 45.6 µM), inactives show at the highest dose activation, actives largely listed as activators. actives 0.007% (n = 380,000); note: potency is the fitted concentration of half-maximal effect; % of control where 0% means no effect
# TRPML1 ag: human mucolipin-1 channel agonism | Q9GZU1 | TRPML1-expressing cells, Ca2+ dye fluorescence, FDSS | activation, % (no concentration beside the values) | actives 0.12% (n = 410,000) | AID 624414; in the data active = activation above about 50%; inconclusive = mostly about 30% to 49%; note: 0% is about no effect
# Target sequence (Q9GZU1 whole entry, looked up): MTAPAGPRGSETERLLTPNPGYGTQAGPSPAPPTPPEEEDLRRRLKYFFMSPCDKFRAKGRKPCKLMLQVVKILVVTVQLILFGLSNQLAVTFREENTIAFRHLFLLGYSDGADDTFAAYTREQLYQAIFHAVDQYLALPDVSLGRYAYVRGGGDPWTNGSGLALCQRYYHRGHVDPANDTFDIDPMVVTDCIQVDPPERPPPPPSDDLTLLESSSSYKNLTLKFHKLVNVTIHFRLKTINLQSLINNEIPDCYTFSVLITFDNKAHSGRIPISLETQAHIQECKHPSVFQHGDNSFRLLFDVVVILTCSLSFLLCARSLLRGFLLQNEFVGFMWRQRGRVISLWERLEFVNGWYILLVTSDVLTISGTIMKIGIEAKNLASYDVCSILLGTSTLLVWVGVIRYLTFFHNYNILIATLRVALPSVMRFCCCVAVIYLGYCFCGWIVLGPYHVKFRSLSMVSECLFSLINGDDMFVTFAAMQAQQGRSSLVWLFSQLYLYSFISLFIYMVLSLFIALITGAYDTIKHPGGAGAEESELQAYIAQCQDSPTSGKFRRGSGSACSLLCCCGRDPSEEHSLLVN
#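 Cells: TRPML1-DL, 1X Tet inducer, ~16 h at 37 degrees C/5% CO2. Dye: ABD Ca8 no-wash + quencher, 45-90 min RT. Read: 10 s baseline, compound add, 110 s agonist phase; 54-4 EC80 (4uM final), 110 s antagonist phase.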
# TRPML1 inh: inhibitors of human TRPML1 channel; Q9GZU1; TRPML1-inducible cells, Ca2+ dye fluorescence, FDSS; stronger effect = lower value; inhibition of EC80 agonist-evoked calcium signal; activity change, negative = inhibition, % (no concentration beside the values); actives 0.02% (n = 390,000); AID 624415; in the data active = activity change below about -50%; inconclusive = between about -30% and that limit;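 note: stimulus is agonist 54-4 at its EC80 concentration; % is set by controls: 0 for no effect and ±100 for the full control effect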
#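 Tet-induced TRPML1-DL cells loaded with Ca8 no-wash calcium dye were read kinetically on FDSS. Compound addition was followed by EC80 agonist 54-4 (4 uM final); inhibition was read over 110 s.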
# HEK293 tox: cytotoxic in the GLP-1 receptor inverse agonist counter-screen | HEK293 cAMP-luciferase reporter cells, luminescence, 24 h | Potency, µM (doses to about 38.3 µM), for inactives: at the highest dose activity change, negative = inhibition, actives largely listed as inhibitors | actives 0.13% (n = 410,000);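 note: loss of luciferase light is scored as toxicity; potency is the fitted concentration of half-maximal effect; % is set by controls: 0 for no effect and ±100 for the full control effect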
#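 Seeding density was 200 cells/uL; after overnight-length (12 h) culture, 23 nL compounds went on for 24 h at 37 °C. Readout used a luciferase detection reagent, luminescence taken after 12 min at room temperature.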
# * hit, by the source's call; i = inactive; ? = inconclusive; . = no result shown; [ ] = remark or other dose. Unless noted, calls come from the whole dose curve; as a rule, active = well fitted curve in the direction sought with a large enough effect; inconclusive = small, poorly fitted or top-dose-only effect, or another doubt; inactive = no such curve, though single readings can be large; an effect the other way counts as inactive or inconclusive.
SMILES,GLP-1R inv ag,GLP1R ag,TRPML1 ag,TRPML1 inh,HEK293 tox
COc1ccc(Cl)cc1-c1cc(C(=O)NCc2cccc(Cl)c2)[nH]n1,3.16µM*,1.5%,2.7,.,-18.8%
COc1ccc(N(CC(O)Cn2c3ccccc3c3ccccc32)S(=O)(=O)c2ccccc2)cc1 (configuration not stated),11.2µM*,-8.6%,1.6,55.2,10.3%
CC(C)(C)c1ccc(C(=O)NNc2cc(N3CCCCC3)nc(N3CCCCC3)n2)cc1,3.16µM*,-8.9%,0.7,-3.6,?
CCc1ccccc1N(C)S(=O)(=O)c1ccc2c(c1)C(C)(C)C(=O)N2C,-7.2%,.,-1.1,-23.7,2.6%
CC(C)(C)n1ncc2c(=O)n(Cc3c(Cl)ccc(Cl)c3Cl)cnc21,.,.,1.4,-1.7,.
CN(CC(=O)N1CCc2[nH]c3ccc(F)cc3c2C1)CC1OCCO1,-8.4%,-6.2%,1.7,-10.6,0.0%
O=C(COc1ccc(Br)cc1CO)Nc1ccc(S(=O)(=O)N2CCCCC2)cc1,10µM*,-2.9%,0.2,-13.1,-0.5%
CCc1ccc(NC(=O)c2cnn(-c3ccccc3)c2-n2cccc2)cc1,?,.,18.5,-3.2,9.1%
CC[N+]1(CC)CCC(=C(c2ccccc2)c2ccccc2)C1C (configuration not stated),.,-0.9%,.,.,.
CCOc1ccccc1CNS(=O)(=O)c1ccc(-c2coc(C)n2)cc1,-22.6%,10.9%,1.6,3.6,1.2%
CCc1ccccc1NC(=O)/C(=C/c1ccco1)c1ccccc1,7.08µM*,-3.5%,2.6,10.1,-5.1%
COC(=O)C1(C(=O)OC)C[C@H](/C=C/c2ccccc2)N(Cc2ccccc2OC)[C@@H]1c1ccc(F)cc1,-4.7%,.,.,.,0.0%
COc1ccc(NC(=O)N(C)[C@H]2C[C@H]3c4[nH]c5ccc(-c6ccc(OC)cc6)cc5c4CCN3C[C@H]2[C@H](C)O)cc1,7.08µM*,-3.1%,-0.3,32.2,?
CCOC(=O)C1=C(NC(=S)NC(=O)c2ccccc2)c2ccccc2CC1(C)CC (configuration not stated),5.01µM*,-2.5%,0.2,11.1,11.2µM*
O=C(O)CCc1ccc(-c2ccc(Cl)cc2)n1-c1cccc(C(F)(F)F)c1,?,.,-0.6,8.1,0.1%
COC(=O)/C=C1\SC(=Nc2ccc(Cl)c(Cl)c2)NC1=O,44.8%,4.9%,1.1,25.6,7.0%
CCCCNC(=O)c1sc2nc(C)cc(COC)c2c1-n1cccc1,8.91µM*,-5.7%,1.0,-4.6,-18.7%
CC1CCCC(C)N1C(=O)c1ccccc1Nc1ccc(SC(F)F)cc1 (configuration not stated),5.62µM*,1.0%,6.0,79.5,-16.2%
CCC(Oc1ccc(F)cc1)C(=O)Nc1cc(-c2ccc(C)cc2)no1 (configuration not stated),?,.,0.4,-9.6,4.4%
C[C@H](O)[C@@H]1CN2CCc3c([nH]c4ccccc34)[C@@H]2C[C@@H]1N(C)Cc1cc(Cl)cc(Cl)c1,?,-5.8%,69.4*,-4.2,-1.7%
O=C(Nc1ccc(Br)cc1)c1cc(S(=O)(=O)N2CCc3ccccc32)ccc1F,8.6%,.,0.7,-3.7,0.3%
O=C(NC1CCCC1)C(c1ccccc1)N(C(=O)c1ccco1)C1CCCC1 (configuration not stated),12.6µM*,4.8%,6.5,1.1,?
CCCOc1ccccc1NC(=O)c1c(-c2ccccc2)noc1C,11.2µM*,13.8%,1.1,-0.1,-1.4%
CC(C)(C)c1ccc(C(=O)NCCC(=O)N2CCN(c3ncccn3)CC2)cc1,-42.8%,5.9%,69.2*,-13.9,-12.9%
CCC(CO)Oc1cc(NC(=O)c2ccc(OC)cc2)c2ncn(C(C)C)c2c1 (configuration not stated),15.5%,3.7%,0.0,-57.4*,-8.4%
SMILES,GLP-1R inv ag,GLP1R ag,TRPML1 ag,TRPML1 inh,HEK293 tox
CC[C@]12c3[nH]c4ccc(OC)cc4c3CCN1C(=O)C(CC(=O)NCc1cccc(C(F)(F)F)c1)C[C@@H]2C(=O)N1CCN(C(=O)c2ccco2)CC1 (some centres not stated),-13.8%,-2.3%,0.3,-4.5,-4.8%
NC1=NC(=O)/C(=C\c2ccc(-c3ccccc3[N+](=O)[O-])o2)S1,.,.,-0.3,.,.
CCc1ccc(NC(=O)c2cnn3ccccc23)cc1,5.01µM*,-5.0%,-0.2,10.8,18.0%
CCOC(=O)c1ccc(CNc2ncnc3nc[nH]c23)cc1,.,.,-0.5,.,.
CCCn1c(CCC(=O)Nc2cccc(C)c2C)nc2cccnc21,9.1%,.,1.5,13.7,0.3%
CCCC[C@@H]1C[C@H]1[C@@H](NC(=O)c1ccccc1)c1ccccc1C(F)(F)F,?,9.6%,0.8,6.6,-10.6%
CCCN(CC(=O)Nc1ccccc1OC)C(=O)c1cc(-c2ccccc2)nn1-c1ccccc1,10µM*,7.7%,3.0,-12.9,3.9%
COc1ccc(N(Cc2cccs2)C(=O)COc2cc(C)c(Cl)c(C)c2)cc1,8.91µM*,.,4.4,9.7,-22.4%
COc1ccc(-c2cn3nc(N4CCCC(C(=O)Nc5ccccc5OC)C4)sc3n2)cc1 (configuration not stated),?,.,1.0,18.6,-11.1%
Cc1ccc(C(C)(C)C)cc1S(=O)(=O)Nc1nc2ccccc2nc1Cl,10µM*,-0.4%,.,.,-14.8%
COc1cc(/C=C2\SC(=Nc3ccc(Cl)c(C(=O)O)c3)NC2=O)c(Br)c(Br)c1O,-16.2%,0.5%,67.2*,-3.6,73.1%
CN(C)c1nc(-c2ccccn2)nnc1-c1ccccc1,6.1%,-7.1%,-0.9,11.2,?
COc1ccc(Br)cc1C1NC(c2ccc3c(c2)OCO3)=CC(c2cc(Cl)ccc2O)N1 (configuration not stated),.,.,1.4,-22.0,.
O=C(NCc1ccccc1Br)c1ccc(-n2cnc3cccnc32)cc1,7.5%,.,0.2,3.5,9.9%
CC(C)COc1ccc(C(=O)N(CC(=O)Nc2ccccc2C(F)(F)F)Cc2ccco2)cc1,4.47µM*,10.8%,3.9,54.3,?
CCOC(=O)c1c(-c2ccccc2)oc2ccc(OCC(O)CN(C)C)cc12 (configuration not stated),2.82µM*,4.8%,0.2,5.1,?
O=C(c1ccc(OC2CCN(CCc3ccccc3)CC2)cc1)N1CCCC(CCCO)C1 (configuration not stated),11.2µM*,2.2%,0.8,5.2,-14.2%
COc1ccccc1C1c2[nH]c3ccccc3c2C[C@H]2C(=O)N(C3CCN(Cc4ccccc4)CC3)CC(=O)N12 (some centres not stated),5.62µM*,-1.1%,.,.,-7.4%
O=C(c1cccc(Cl)c1)N1CCN(Cc2ccc3c(c2)OCO3)CC1,?,3.5%,0.3,-16.5,-9.9%
CCC(C)NC(=O)C1CCN(C(=O)c2ccc(-n3ccc4ccccc43)s2)CC1 (configuration not stated),-14.9%,.,0.8,6.9,-6.8%
O=C(CCl)N=c1sccn1Cc1ccc(Cl)cc1Cl,10µM*,6.4%,-0.3,11.6,?

# Screens: PubChem BioAssay, National Center for Advancing Translational Sciences (NCATS)
